Screens from PubChem.
DAX1 inh-1: DAX1 (NR0B1) inhibitors on StAR promoter, primary screen, cell-based, luminescence, SF-1 (NR5A1), full-length DAX-1; HEK293T StAR-luciferase reporter, SF-1/DAX-1 repression relief; inhibition, % at 6.8 µM; 370,000 compounds, 1.1% hits; AID 652010, 2013;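 active = inhibition above the mean over all tested compounds plus 3 SD, cut at about 3.6% in these data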;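 also: higher inhibition means more luminescence from relief of DAX-1 repression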
DAX1 inh-2: DAX1 (NR0B1) inhibitors, primary screen, cell-based, HEK293, Gal4-DAX1, luciferase luminescence; Nuclear receptor subfamily 0 group B member 1 (Homo sapiens), P51843; HEK293 Gal4-DAX1 luciferase reporter; 340,000 compounds, 0.99% hits; AID 504766, 2011; inhibition, % at 6.75 µM;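 active = inhibition above the mean over all tested compounds plus 3 SD, cut at about 4.2% in these data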;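 also: inhibition shows as a rise in luminescence from relieved DAX1 repression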
Target sequence (P51843 207-470 limits assumed): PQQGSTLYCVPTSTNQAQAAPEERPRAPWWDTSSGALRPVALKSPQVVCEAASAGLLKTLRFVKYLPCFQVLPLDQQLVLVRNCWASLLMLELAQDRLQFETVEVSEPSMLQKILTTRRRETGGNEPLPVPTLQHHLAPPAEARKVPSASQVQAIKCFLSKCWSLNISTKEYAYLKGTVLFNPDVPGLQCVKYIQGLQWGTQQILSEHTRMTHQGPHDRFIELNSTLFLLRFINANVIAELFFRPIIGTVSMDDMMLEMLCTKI
ssDAF-12 act: S. stercoralis DAF-12 nuclear receptor activators, primary screen, cell-based, luminescence, HEK293, GRIP1 co-expression, lit1-tk-luc | Nuclear hormone receptor DAF-12 (Strongyloides stercoralis) | HEK293 ssDAF-12/GRIP1 lit1-tk-luc reporter; % of 3 µM dafachronic acid response | activation, % at 6.8 µM | 370,000 compounds, 1% hits;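 active = activation above the mean over all tested compounds plus 3 SD, cut at about 0.9% in these data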
hcDAF12 agonist: H. contortus DAF-12 nuclear receptor activators, primary screen, cell-based, luminescence, HEK293, lit1-tk-luc reporter | HEK293 hcDAF-12 lit1-tk-luc reporter; 0% DMSO, 100% Δ7-dafachronic acid | 370,000 compounds, 1.4% hits | AID 652067, 2013 | activation, % at 6.8 µM;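 active = activation above the mean of all tested compounds plus 3 SD, cut at about 5.5% in these data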
hgDAF-12 ag: H. glycines DAF-12 receptor agonists, primary screen, cell-based, luminescence, HEK293, GAL4 fusion, UAS-luciferase. Nuclear hormone receptor DAF-12 (Heterodera glycines), GAL4 fusion. HEK293 GAL4-hgDAF12 UAS-luciferase reporter, agonist luminescence; normalized to butyrate control. activation, % at 6.8 µM. 370,000 compounds, 1.8% hits. AID 687014, 2013;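 active = activation above a cutoff set at the mean of all screened compounds plus 3 SD, cut at about 10% in these data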
LXR ag: LXR agonists, Gal4 luciferase reporter, confirmation, counter-screen for hcDAF-12 agonist project, cell-based, luminescence, HEK293, H. contortus campaign. shares compounds with hcDAF12 agonist. HEK293 Gal4-LXR tk-luc reporter, 24 h; normalized: DMSO 0%, positive control 100%. activation, % at 6.8 µM. 3,400 tested, under 10 active;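 active = mean percent activation of the reporter above a cutoff set as the average over tested compounds plus their standard deviation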
hcDAF12 conf: H. contortus DAF-12 receptor agonists, confirmation, cell-based, luminescence, HEK293, lit1-tk-luc, triplicate | 3,400 compounds, 61% hits | HEK293 hcDAF-12 lit1-tk-luc reporter; % of Δ7-dafachronic acid response | activation, % at 6.8 µM | shares compounds with hcDAF12 agonist | AID 743032, 2013;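 active = mean activation across triplicate tests above the threshold derived from the earlier primary screen, cut at about 5.5% in these data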
A number is an active result; i = inactive; nt = no result shown. Sampled rows, rich in hits. Any-hit rate of the full collection: about 4.1%.

SMILES	DAX1 inh-1	DAX1 inh-2	ssDAF-12 act	hcDAF12 agonist	hgDAF-12 ag	LXR ag	hcDAF12 conf
COc1ccc(OC)c(Nc2ccc(C(=O)O)cc2[N+](=O)[O-])c1	i	i	i	8.4	i	i	i
O=C1c2ccccc2CCC12N=NCC2c1ccc(Cl)cc1 (stereo unspecified)	i	i	i	7.4	i	i	i
Nc1[nH]c(C(=O)c2ccccc2)c(-c2ccccc2[N+](=O)[O-])c1C(=O)NCCc1c[nH]c2ccccc12	i	nt	i	i	i	nt	nt
Clc1ccc(/C=C/c2nc3ccccc3[nH]2)c(Cl)c1	i	i	1.2	12	i	i	17
Cc1ccc(Nc2nc(CSc3nnc(-c4ccccc4C)n3C)cs2)cc1	i	i	i	6.8	i	i	i
Oc1cccc2ccc(/C=C/c3ccccc3Cl)nc12	i	i	i	7.1	i	i	6.5
CNS(=O)(=O)c1ccc(NC(=O)c2csc(C)c2)cc1	i	i	i	i	i	nt	nt
COc1ccccc1C1CC(c2cccs2)=NN1C(=O)CCC(=O)O (stereo unspecified)	i	i	i	7.0	i	i	i
Cc1ccc(C2=Nc3ccccc3NC(C)(c3ccc(C)o3)C2)o1 (stereo unspecified)	i	i	1.4	15	12	i	5.7
CCCCS(=O)(=O)N1CCN(C(=O)C(=O)c2cccc(C(F)(F)F)c2)CC1	i	nt	i	i	i	nt	nt
COc1ccccc1C(=O)O/N=C(\N)c1ccccn1	i	i	2.7	10.8	i	i	5.9
CC(C)C(=O)N/N=C/c1ccc(OCc2ccccc2)cc1	i	i	i	i	i	nt	nt
COC(=O)N1CCCC1c1cccc2[nH]cc(C)c12 (stereo unspecified)	i	nt	i	i	i	nt	nt
C=CCN1C(=O)[C@@H](CC(=O)N2CCSCC2)[C@]2(C(=O)OCC)CCCCC/C=C/12	i	nt	i	i	i	nt	nt
CCCC(=O)Nc1ccc(NC(=O)c2ccccc2F)cn1	i	i	i	i	i	nt	nt
O=[N+]([O-])c1ccc(Nc2nc(Cl)nc(NCCO)n2)cc1	i	i	i	6.8	i	i	i
CC(C)c1ccc2oc(-c3ccc(N)cc3)nc2c1	i	i	i	12	i	i	15
Cc1ccc(S(=O)(=O)Nc2ccccn2)c(C)c1	i	i	i	i	i	nt	nt
Cc1cccc(NC(=S)Nc2cccc3ccccc23)c1	i	i	1.4	7.2	i	i	10.6
CCCCCCCCN1CCS(=O)(=O)N(Cc2ccc(F)cc2)C(C(=O)OC)C1 (stereo unspecified)	i	nt	i	i	i	nt	nt
Cc1nn(Cc2cccc(F)c2)c(C)c1NC(=O)c1ccc(COc2ccccc2Cl)cc1	i	i	i	i	i	nt	nt
CCCNC(=O)C[C@@H]1C[C@@H]2c3cc(NS(=O)(=O)c4ccc(OC)cc4)ccc3O[C@@H]2[C@@H](CO)O1	i	i	i	i	i	nt	nt
O=C(CSc1nnc2ccccn12)c1ccc2c(c1)OCCO2	3.8	i	i	6.6	i	i	i
FC(F)(F)c1cnc(-c2cnc(-c3ccncc3)nc2)c(Cl)c1	i	i	i	i	i	nt	nt
COc1ccccc1NC(=O)c1oc2ccccc2c1C	i	i	2.2	7.0	i	i	6.7
CC(=O)c1cc(-c2ccc([N+](=O)[O-])cc2)c(=O)n2c1CCC2	i	nt	i	i	i	nt	nt
CCCCCN(C(=O)CCC(=O)OCC(=O)N1C(C)CCCC1C)c1c(N)n(CCCC)c(=O)[nH]c1=O (stereo unspecified)	i	i	i	i	i	nt	nt
